# Results published in PubChem BioAssay (NCI).
# Compounds without any hit were thinned out: in the full panel of roughly 83,000, 20% have a hit.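 Negative percent growth values reflect cell death: -40 means 40% of the cells present at the start died, and -100 means all died.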 Values without a mark were called inactive. Calls of active or inactive are those of the source. The calls were made as follows: active = growth percent below 10; inactive = the rest.
# Test system: M14 melanoma
# Test: NCI-60 one-dose screen, 48 h (100 = growth as untreated, 0 = no growth, -100 = all killed)
# Conditions: 10 µM unless noted
row,SMILES,growth
1,O=C(CSc1nc2ccc([N+](=O)[O-])cc2[nH]1)Nc1ccc(F)c(Cl)c1,25.4%
2,Cc1cc(C)c(O)c(CNCCCCCCNCc2cc(C)cc(C)c2O)c1,-79.9% (active)
3,CS(=O)(=O)c1cccnn1,103%
4,Cc1ccc(S(=O)(=O)Nc2ccccc2)cc1N,96.2%
5,Nc1cc(C(=O)O)[nH]c(=S)n1,93.7%
6,COc1ccc(-c2nc3ccccn3c2/C=C/C(=O)c2cc(OC)c(OC)c(OC)c2)cc1OC,13.4%
7,O=C(Nc1cccc2cccnc12)c1cc(C(=O)c2ccc(Cl)cc2)n2ccc(-c3ccncc3)cc12,96.1%
8,Cc1cccc(C[C@H](NC(=O)Nc2ccc(C)cc2F)C(=O)N[C@@H]2C(=O)N3C[C@H](O)C[C@H]3C(=O)N3CCN(C)C[C@H]3C(=O)N[C@@H](C)C(=O)N3C[C@H](C)C[C@H]3C(=O)O[C@H]2C)c1,79.9%
9,O=C1COCCN1c1ccc(NCc2cn(Cc3cccc4ccccc34)c3ccccc23)cc1,89%
10,COc1ncnc2c(-c3ccccc3)cn(COCc3ccccc3)c12,44.1%
11,O=C1CN(Cc2ccc(C(=O)NO)cc2)C(=O)[C@@H](Cc2ccccc2)N1,107%
12,CC(C)C1=NOC(=O)C1=Cc1cn(-c2ccco2)nc1-c1ccccc1,85.6%
13,c1ccc(-c2nnc(-c3c[nH]c4ncccc34)s2)cc1,97.8%
14,COCCCNc1nc(NC(=O)c2cc(Br)cc(C(F)(F)F)c2)cc(-c2cccnc2)n1,96.5%
15,CCn1cc(-c2cc(-c3ccc(Cl)cc3)nc(N)n2)c(-c2ccc(Br)cc2)n1,74.5%
16,CCOC(CNC(=O)c1cccc([N+](=O)[O-])c1)OCC,98.7%
17,Cc1cccc([N+](=O)[O-])c1I,108%
18,CCOc1cc(NC(=O)c2ccccc2)c(OCC)cc1N,116%
19,CN(C)CCOc1ccc(/C(=C(/CCCl)c2ccccc2)c2ccccc2)cc1,-52.2% (active)

row,SMILES,growth
1,Nc1nc(N)c2c(n1)NC(c1ccc(F)cc1)C1CCc3ccccc3C1=N2 (stereo unspecified),62.8%
2,CNC(=O)c1cc(Oc2ccc3nc(NC(=O)c4ccc5ncccc5c4)sc3c2)ccn1,102%
3,CC1(C)CC[C@]23CC[C@]4(C)[C@H](CC[C@@H]5[C@@]6(C)C/C(=C/c7ccncc7)C(=O)C(C)(C)[C@@H]6CC[C@]54C)[C@H]2[C@H]1OC3=O,79.3% [100 µM]
4,CC1=CC[C@@H]2C(C)(C)C(=O)CC[C@@]2(C)[C@@H]1COc1ccc2ccc(=O)oc2c1,89%
5,COc1ccc(/C=C/C=C\C(=O)c2ccc(-n3ccnc3)cc2)cc1,21.3%
6,CCc1cccc(Cl)c1,101%
7,Cc1ccc(S(=O)(=O)n2cc(C(=O)C(=O)N3CCCCC3)c3ccccc32)cc1,89.4%
8,Cn1cc(-c2noc(-c3cn(C)c4ncc(F)cc34)n2)c2cc(Cl)ccc21,78.6%
9,O=C(Nc1cccc2ccccc12)c1cc2ccccc2cc1O,32.2%
10,C#C[C@]1(O)CC[C@H]2[C@@H]3CC=C4c5nc(Nc6ncccn6)sc5CC[C@]4(C)[C@H]3CC[C@@]21C,43.8%
11,CC(=O)OC[C@]12CC[C@@H](C(=O)CBr)[C@@H]1[C@H]1CC[C@@H]3[C@@]4(C)CCCNC(C)(C)[C@@H]4CC[C@@]3(C)[C@]1(C)CC2,-48.5% [100 µM] (active)
12,O=S(=O)(c1ccc(N/N=C\c2ccccc2Cl)cc1)c1ccc(N/N=C/c2ccccc2Cl)cc1,84.7%
13,Nc1nc(Cl)c2ncn(Cc3cc4c(cc3I)OCO4)c2n1,76%
14,Cc1ccc2c(c1)/C(=N\N=C/c1cn(C(C)C)c3ccccc13)C(=O)N2,54%
15,O=C1CC(c2ccccc2)Cc2nc3ccc(Cl)cc3cc21 (stereo unspecified),8.98% (active)
16,C=C(C)[C@@H]1CC[C@]2(C(N)=O)CC[C@]3(C)[C@H](CC[C@@H]4[C@@]5(C)CC[C@H](O)C(C)(C)[C@@H]5CC[C@]43C)[C@@H]12,8.8% [100 µM] (active)
17,COc1ccc(-c2cc(-c3ccc(Cl)cc3)nc(SCCCCCCC(=O)NO)n2)cc1,22.3%
18,Cc1cc[n+](CCCCCCCCCC[n+]2ccc(C)cc2)cc1,97.7%
19,CCCSc1nc(N)nc2nc[nH]c12,96%

# Test system: HCT-15 colon
# Test: as above
# Conditions: 10 µM unless noted
row,SMILES,growth
1,O=C(CSc1nc2ccc([N+](=O)[O-])cc2[nH]1)Nc1ccc(F)c(Cl)c1,18.5%
2,Cc1cc(C)c(O)c(CNCCCCCCNCc2cc(C)cc(C)c2O)c1,-53.2% (active)
3,CS(=O)(=O)c1cccnn1,108%
4,Cc1ccc(S(=O)(=O)Nc2ccccc2)cc1N,99.1%
5,Nc1cc(C(=O)O)[nH]c(=S)n1,101%
6,COc1ccc(-c2nc3ccccn3c2/C=C/C(=O)c2cc(OC)c(OC)c(OC)c2)cc1OC,22.1%
7,O=C(Nc1cccc2cccnc12)c1cc(C(=O)c2ccc(Cl)cc2)n2ccc(-c3ccncc3)cc12,99.1%
8,Cc1cccc(C[C@H](NC(=O)Nc2ccc(C)cc2F)C(=O)N[C@@H]2C(=O)N3C[C@H](O)C[C@H]3C(=O)N3CCN(C)C[C@H]3C(=O)N[C@@H](C)C(=O)N3C[C@H](C)C[C@H]3C(=O)O[C@H]2C)c1,105%
9,O=C1COCCN1c1ccc(NCc2cn(Cc3cccc4ccccc34)c3ccccc23)cc1,74%
10,COc1ncnc2c(-c3ccccc3)cn(COCc3ccccc3)c12,42.6%
11,O=C1CN(Cc2ccc(C(=O)NO)cc2)C(=O)[C@@H](Cc2ccccc2)N1,104%
12,CC(C)C1=NOC(=O)C1=Cc1cn(-c2ccco2)nc1-c1ccccc1,77.8%
13,c1ccc(-c2nnc(-c3c[nH]c4ncccc34)s2)cc1,83.4%
14,COCCCNc1nc(NC(=O)c2cc(Br)cc(C(F)(F)F)c2)cc(-c2cccnc2)n1,85.9%
15,CCn1cc(-c2cc(-c3ccc(Cl)cc3)nc(N)n2)c(-c2ccc(Br)cc2)n1,64.9%
16,CCOC(CNC(=O)c1cccc([N+](=O)[O-])c1)OCC,99.7%
17,Cc1cccc([N+](=O)[O-])c1I,113%
18,CCOc1cc(NC(=O)c2ccccc2)c(OCC)cc1N,111%
19,CN(C)CCOc1ccc(/C(=C(/CCCl)c2ccccc2)c2ccccc2)cc1,23.9%

row,SMILES,growth
1,Nc1nc(N)c2c(n1)NC(c1ccc(F)cc1)C1CCc3ccccc3C1=N2 (stereo unspecified),49.6%
2,CNC(=O)c1cc(Oc2ccc3nc(NC(=O)c4ccc5ncccc5c4)sc3c2)ccn1,91.1%
3,CC1(C)CC[C@]23CC[C@]4(C)[C@H](CC[C@@H]5[C@@]6(C)C/C(=C/c7ccncc7)C(=O)C(C)(C)[C@@H]6CC[C@]54C)[C@H]2[C@H]1OC3=O,76.5% [100 µM]
4,CC1=CC[C@@H]2C(C)(C)C(=O)CC[C@@]2(C)[C@@H]1COc1ccc2ccc(=O)oc2c1,78.6%
5,COc1ccc(/C=C/C=C\C(=O)c2ccc(-n3ccnc3)cc2)cc1,91.3%
6,CCc1cccc(Cl)c1,105%
7,Cc1ccc(S(=O)(=O)n2cc(C(=O)C(=O)N3CCCCC3)c3ccccc32)cc1,79.9%
8,Cn1cc(-c2noc(-c3cn(C)c4ncc(F)cc34)n2)c2cc(Cl)ccc21,65.8%
9,O=C(Nc1cccc2ccccc12)c1cc2ccccc2cc1O,19.1%
10,C#C[C@]1(O)CC[C@H]2[C@@H]3CC=C4c5nc(Nc6ncccn6)sc5CC[C@]4(C)[C@H]3CC[C@@]21C,33.1%
11,CC(=O)OC[C@]12CC[C@@H](C(=O)CBr)[C@@H]1[C@H]1CC[C@@H]3[C@@]4(C)CCCNC(C)(C)[C@@H]4CC[C@@]3(C)[C@]1(C)CC2,-74.7% [100 µM] (active)
12,O=S(=O)(c1ccc(N/N=C\c2ccccc2Cl)cc1)c1ccc(N/N=C/c2ccccc2Cl)cc1,73.7%
13,Nc1nc(Cl)c2ncn(Cc3cc4c(cc3I)OCO4)c2n1,25.1%
14,Cc1ccc2c(c1)/C(=N\N=C/c1cn(C(C)C)c3ccccc13)C(=O)N2,28.6%
15,O=C1CC(c2ccccc2)Cc2nc3ccc(Cl)cc3cc21 (stereo unspecified),13.9%
16,C=C(C)[C@@H]1CC[C@]2(C(N)=O)CC[C@]3(C)[C@H](CC[C@@H]4[C@@]5(C)CC[C@H](O)C(C)(C)[C@@H]5CC[C@]43C)[C@@H]12,6.36% [100 µM] (active)
17,COc1ccc(-c2cc(-c3ccc(Cl)cc3)nc(SCCCCCCC(=O)NO)n2)cc1,15.5%
18,Cc1cc[n+](CCCCCCCCCC[n+]2ccc(C)cc2)cc1,103%
19,CCCSc1nc(N)nc2nc[nH]c12,104%
